High-throughput results deposited in PubChem BioAssay by National Center for Advancing Translational Sciences (NCATS).
TDP1 cell CPT = growth inhibition of DT40 Tdp1-/-;hTDP1 cells with camptothecin (screen for TDP1 inhibitors). chicken DT40 Tdp1-/-;hTDP1 cells + 20 nM CPT, ATP luminescence, 48 h. 12% of 420,000 active. Potency, µM (doses to about 46.2 µM), without a hit: at the top dose activity change, negative = growth inhibition, actives largely listed as inhibitors; also: nearly all actives have a fitted effect of over 55% in size
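Cell growth measured by CellTiter-Glo luminescence after a minimum 48 h, 37 C compound exposure with 20 nM CPT in Tdp1-knockout DT40 cells stably expressing hTDP1, seeded 400/well; qHTS titration format.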
HT1080 IDH1KD tx = kills HT-1080 cells with IDH1 knockdown. HT-1080 IDH1 knockdown viability, ATP luminescence, 48 h. AID 686971. 2% of 360,000 active. Potency, µM (series often up to 46.1 µM), inactives show top-dose activity, negative = toxicity, most hits filed as cytotoxic;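 also: 0% = DMSO wells and -100% = cell-free medium wells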
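Assay cells: HT-1080 with IDH1 knockdown, 750 per well, RPMI/5% FBS. Exposure: 48 h at 37 °C following 2 h pre-incubation. Read: CellTiter-Glo luminescence; fitted concentration-response, curve class assigned.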
KB-3-1 cytotox = KB-3-1 parental cell cytotoxicity. Potency, µM (doses to about 46.1 µM), most hits filed as cytotoxic. KB-3-1 viability, CellTiter-Glo ATP luminescence, 72 h. 1.4% of 400,000 active; also: nearly all actives have a fitted effect of over 60% in size
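Parental KB-3-1 adenocarcinoma cells in phenol-red-free DMEM with 10% FBS were pin-treated with compounds at several concentrations, incubated 72 h at 37 °C, and viability read by CellTiter-Glo luminescence; concentration-effect curves were fitted after normalization.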
TDP1 cell noCPT = qHTS for Inhibitors of human tyrosyl-DNA phosphodiesterase 1 (TDP1): qHTS in cells in absence of CPT; DT40 Tdp1-/- hTDP1 cells, no CPT, ATP luminescence, 48 h; Potency, µM (doses to about 46.2 µM), for inactives: top-dose activity change, negative = growth inhibition, usual class: inhibitors; AID 686978, 2013; 15% of 420,000 active; also: nearly all actives have a fitted effect of over 55% in size
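Luminescent ATP content (CellTiter-Glo) served as the growth readout. Knockout chicken DT40 cells expressing human TDP1 were exposed to compounds without camptothecin for a minimum 48 hr at 37 °C.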
KB-V1 cytotox = kills drug-selected multidrug resistant KB-V1 cells; KB-V1 MDR cells viability, CellTiter-Glo, 72 h; Potency, µM (titrated, usually from 46.1 µM), actives largely listed as cytotoxic; 3.4% of 400,000 active; AID 1347076; also: nearly all actives have a fitted effect of over 60% in size
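Potencies derive from concentration-effect curves fitted to normalized luminescence (CellTiter-Glo) of KB-V1 cells treated for 72 h at 37 degrees C in phenol-red-free DMEM containing 10% FBS.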
HT1080-NT tox = kills 2HG-producing HT-1080-NT fibrosarcoma cells. Potency, µM (highest dose often 46.1 µM), without a hit: at the top dose activity, negative = less viability, actives largely listed as cytotoxic. AID 686970. HT-1080-NT fibrosarcoma viability, CellTiter-Glo ATP luminescence, 48 h. 1.6% of 360,000 active;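 also: NT is the 2HG producing partner of a matched IDH1 knockdown line; 0% = DMSO-treated cells and -100% = media-only wells without cells; nearly all actives have a fitted effect of over 55% in size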
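HT-1080-NT; 750 cells/well; 5% FBS RPMI; 48 h compound, 37 degrees C; CellTiter-Glo luminescence; curve fitting and curve-class assignment.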
Starred values were filed as active, the others as inactive; [ ] = another dose, or the depositor's remark. An excerpt weighted towards active compounds, which were near 19% of everything screened. Calls follow the shape of the dose curve; as a rule, active = well fitted curve in the direction sought with a large enough effect; inconclusive = small, poorly fitted or top-dose-only effect, or another doubt; inactive = no such curve, though single readings can be large; an effect the other way counts as inactive or inconclusive. Unless noted, % is scaled to controls: 0 for no effect and ±100 for the full control effect; potency is read from the fitted curve at half-maximal effect.

What do the screens show for `Cc1nn(Cc2ccccc2Cl)c2sc(C(=O)NC(C)(C)C)cc12`?
TDP1 cell CPT: -1%; HT1080 IDH1KD tx: inconclusive; KB-3-1 cytotox: inconclusive; TDP1 cell noCPT: inconclusive; KB-V1 cytotox: inconclusive; HT1080-NT tox: inconclusive

How did COc1ccc(Cl)cc1NC(=O)CNc1ccccc1CN(C)C1CCCCC1 do in these assays?
TDP1 cell CPT: inconclusive; HT1080 IDH1KD tx: 16µM*; KB-3-1 cytotox: inactive; TDP1 cell noCPT: inconclusive; KB-V1 cytotox: inconclusive; HT1080-NT tox: inconclusive

Results for O=C1CCCN1C1CCN(Cc2ccccc2)S(=O)(=O)N1 (centres undefined) ?
TDP1 cell CPT: -9%; HT1080 IDH1KD tx: 10%; KB-3-1 cytotox: inactive; TDP1 cell noCPT: -16%; KB-V1 cytotox: inactive; HT1080-NT tox: 21%

How did Oc1ccccc1C=NN=Cc1ccccc1Cl do in these assays?
TDP1 cell CPT: -3%; HT1080 IDH1KD tx: -3%; KB-3-1 cytotox: inactive; TDP1 cell noCPT: inconclusive; KB-V1 cytotox: inconclusive; HT1080-NT tox: 1%

How did N#CC1(NC(=O)CSc2nnc(-c3ccccc3F)n2N)CCCCC1 do in these assays?
TDP1 cell CPT: 0%; HT1080 IDH1KD tx: 12%; KB-3-1 cytotox: inactive; TDP1 cell noCPT: -16%; KB-V1 cytotox: inactive; HT1080-NT tox: 8%

Results for COc1ccc(C(CC(=O)N2CCCC(C)C2)c2c(OC)cc(OC)c3c(-c4ccccc4)cc(=O)oc23)cc1 (centres undefined) ?
TDP1 cell CPT: inconclusive; HT1080 IDH1KD tx: -21%; KB-3-1 cytotox: inconclusive; TDP1 cell noCPT: 15µM*; KB-V1 cytotox: inactive; HT1080-NT tox: 6%

How did CC1CCN(c2ncnc3c2cnn3-c2ccc(F)cc2)CC1 do in these assays?
TDP1 cell CPT: -7%; KB-3-1 cytotox: inactive; TDP1 cell noCPT: inconclusive; KB-V1 cytotox: inactive

Results for CC1(c2ccc(OC(F)F)cc2)NC(=O)N(CC(=O)Nc2ccc(OC(F)F)cc2)C1=O (centres undefined) ?
TDP1 cell CPT: inconclusive; HT1080 IDH1KD tx: -28%; KB-3-1 cytotox: inactive; TDP1 cell noCPT: inconclusive; KB-V1 cytotox: inactive; HT1080-NT tox: inconclusive

How did O=C1COc2ccc(C(=O)CSc3nnc(Cc4cccs4)n3-c3ccccc3)cc2N1 do in these assays?
TDP1 cell CPT: inconclusive; HT1080 IDH1KD tx: 1%; KB-3-1 cytotox: inactive; TDP1 cell noCPT: 9.2µM*; KB-V1 cytotox: inconclusive; HT1080-NT tox: -9%

What do the screens show for `COc1ccc(Cn2cc(CN3CCc4onc(-c5ccc(Br)cc5)c4C3=O)nn2)cc1`?
TDP1 cell CPT: 16µM*; HT1080 IDH1KD tx: inconclusive; KB-3-1 cytotox: inconclusive; TDP1 cell noCPT: 21µM*; KB-V1 cytotox: 21µM*; HT1080-NT tox: inconclusive

How did N=c1n(CCN2CCCCC2)c2ccccc2n1CC(=O)c1ccc(Cl)c(Cl)c1 do in these assays?
TDP1 cell CPT: inconclusive; HT1080 IDH1KD tx: 21µM*; KB-3-1 cytotox: inconclusive; TDP1 cell noCPT: inconclusive; KB-V1 cytotox: inconclusive; HT1080-NT tox: 21µM*

How did CC1CCCCN1CCCOC(=O)c1ccccc1 (centres undefined) do in these assays?
TDP1 cell CPT: -6%; TDP1 cell noCPT: 3%

Results for CCc1ccccc1NC(=O)Cn1nnc(C(=O)NCc2cccc(OC)c2)c1N ?
TDP1 cell CPT: inconclusive; HT1080 IDH1KD tx: inconclusive; KB-3-1 cytotox: 7.3µM*; TDP1 cell noCPT: inconclusive; KB-V1 cytotox: inconclusive; HT1080-NT tox: -3%

How did Cc1cc(C(C)(C)C)cc(C)c1C(=O)O do in these assays?
TDP1 cell CPT: 9%; HT1080 IDH1KD tx: 1%; KB-3-1 cytotox: inactive; TDP1 cell noCPT: 3%; KB-V1 cytotox: inactive; HT1080-NT tox: 14%

Results for COc1ccc(Cl)cc1C(=O)Nc1ccc2nc3n(c(=O)c2c1)CCCC3 ?
TDP1 cell CPT: 15µM*; HT1080 IDH1KD tx: 1%; KB-3-1 cytotox: inactive; TDP1 cell noCPT: 18µM*; KB-V1 cytotox: inconclusive; HT1080-NT tox: -12%

Results for COc1ccc(Cc2c(C)nn(-c3nc(C)c(C(=O)Nc4cccc(C(C)=O)c4)s3)c2C)cc1 ?
TDP1 cell CPT: 9.2µM*; TDP1 cell noCPT: 12µM*

Results for CCCC1NC(=O)c2cc3ccccc3cc2-n2c1nc1cc(F)ccc1c2=O (centres undefined) ?
TDP1 cell CPT: inconclusive; HT1080 IDH1KD tx: inconclusive; KB-3-1 cytotox: inactive; TDP1 cell noCPT: 21µM*; KB-V1 cytotox: inactive; HT1080-NT tox: -21%
